# Source: PubChem BioAssay (NCATS)
# Several values for one entry are separate records, joined by “and”; a condition that tells them apart may be missing. Equal entries are not always repeated. Records with an inconclusive call do not appear. Where a call stands in place of a potency, no number is given. Activity calls are given as the source filed them. Unless noted, calls come from the whole dose curve; as a rule, active = well fitted curve in the direction sought with a large enough effect; inconclusive = small, poorly fitted or top-dose-only effect, or another doubt; inactive = no such curve, though single readings can be large; an effect the other way counts as inactive or inconclusive.
# Assays:
# [1] = Primary qHTS for inhibitors of nuclear receptor binding SET domain protein 2 (NSD2) in an RCH-ACV wild type WT cells (2C) (AID 1645877); note: nearly all actives have a fitted effect of over 70% in size; note: potency is the fitted concentration of half-maximal effect
# [2] = target: Metallo-beta-lactamase type 2 (Klebsiella pneumoniae) (UniProt C7C422); test: qHTS to identify inhibitors of the New Delhi Metallo-beta-lactamase (NDM): assay validation screen against the NCATS LOPAC Collection (AID 1794843);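 note: nitrocefin turnover by NDM-1 measured as 485 nm absorbance at plateau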
# Chain of Metallo-beta-lactamase type 2 (Klebsiella pneumoniae) (C7C422 whole entry, looked up): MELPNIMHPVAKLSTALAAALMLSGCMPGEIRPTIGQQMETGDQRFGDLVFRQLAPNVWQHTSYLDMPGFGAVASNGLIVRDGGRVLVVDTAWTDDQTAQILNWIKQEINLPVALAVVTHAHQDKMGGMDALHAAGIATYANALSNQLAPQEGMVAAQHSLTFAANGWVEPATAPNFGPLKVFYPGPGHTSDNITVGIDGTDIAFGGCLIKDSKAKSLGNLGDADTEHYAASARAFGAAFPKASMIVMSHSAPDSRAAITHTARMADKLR
# Method in brief: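 Enzyme 2 nM final, 50 mM HEPES pH 7.0, 1 uM ZnSO4, 0.01% Tween20; cpds in DMSO, preincub w/ enzyme; + nitrocefin (50 uM stock); A485 at plateau; no-enzyme column as blank.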
# [3] = target: Glutathione peroxidase 1 (Homo sapiens) (UniProt P07203); test: Primary qHTS Assay for Inhibitors of Recombinant Selenoprotein Glutathione Peroxidase 1 (GPX1) (AID 1845191); note: nearly all actives have a fitted effect of over 65% in size; note: potency is the fitted concentration of half-maximal effect
# Chain of Glutathione peroxidase 1 (Homo sapiens) (P07203 whole entry, looked up): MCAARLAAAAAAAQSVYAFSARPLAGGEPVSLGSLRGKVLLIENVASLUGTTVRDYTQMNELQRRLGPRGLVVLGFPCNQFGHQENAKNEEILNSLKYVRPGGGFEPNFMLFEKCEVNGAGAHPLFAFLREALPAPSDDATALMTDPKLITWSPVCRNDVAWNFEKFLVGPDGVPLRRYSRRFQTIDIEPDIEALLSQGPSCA
# Method in brief: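 GR-coupled assay: compounds preincubated 30 min at room temperature with GPX1, then reaction started with CHP; final 10 nM GPX1, 1 mM GSH, 0.5 mM CHP, 0.5 mM NADPH, 100 nM GR, 0.01% BSA, pH 7.5 Tris buffer. NADPH fluorescence (340/450 nm) read at 0 and 15 min.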
# [4] = target: Phospholipid hydroperoxide glutathione peroxidase GPX4 (Homo sapiens) (UniProt P36969); test: Primary qHTS Assay for Inhibitors of Recombinant Selenoprotein Glutathione Peroxidase 4 (GPX4) (AID 1845192); conditions: outcome: dose series up to 50 µM unless noted; note: nearly all actives have a fitted effect of over 65% in size
# Chain of Phospholipid hydroperoxide glutathione peroxidase GPX4 (Homo sapiens) (P36969 whole entry, looked up): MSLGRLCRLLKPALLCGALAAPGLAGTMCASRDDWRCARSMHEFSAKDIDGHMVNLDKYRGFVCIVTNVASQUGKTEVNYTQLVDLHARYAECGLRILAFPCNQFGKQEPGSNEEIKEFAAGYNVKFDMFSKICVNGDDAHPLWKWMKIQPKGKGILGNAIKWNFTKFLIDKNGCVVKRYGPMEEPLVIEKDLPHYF
# Method in brief: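 GR-coupled assay: recombinant GPX4 preincubated 30 min with compound at room temperature; final 200 nM GPX4, 1 mM GSH, 0.5 mM cumene hydroperoxide, 0.5 mM NADPH, 100 nM GR, 0.01% BSA, pH 7.5 Tris. NADPH fluorescence (340/450 nm) read at 0 and 15 min.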
# [5] = target: Rap guanine nucleotide exchange factor 3 (Homo sapiens) (UniProt O95398); test: Confirmatory qHTS for antagonist of cAMP-regulated guanine nucleotide exchange factor 3 (EPAC1) (AID 1645880); note: nearly all actives have a fitted effect of over 55% in size
# Chain of Rap guanine nucleotide exchange factor 3 (Homo sapiens) (O95398 whole entry, looked up): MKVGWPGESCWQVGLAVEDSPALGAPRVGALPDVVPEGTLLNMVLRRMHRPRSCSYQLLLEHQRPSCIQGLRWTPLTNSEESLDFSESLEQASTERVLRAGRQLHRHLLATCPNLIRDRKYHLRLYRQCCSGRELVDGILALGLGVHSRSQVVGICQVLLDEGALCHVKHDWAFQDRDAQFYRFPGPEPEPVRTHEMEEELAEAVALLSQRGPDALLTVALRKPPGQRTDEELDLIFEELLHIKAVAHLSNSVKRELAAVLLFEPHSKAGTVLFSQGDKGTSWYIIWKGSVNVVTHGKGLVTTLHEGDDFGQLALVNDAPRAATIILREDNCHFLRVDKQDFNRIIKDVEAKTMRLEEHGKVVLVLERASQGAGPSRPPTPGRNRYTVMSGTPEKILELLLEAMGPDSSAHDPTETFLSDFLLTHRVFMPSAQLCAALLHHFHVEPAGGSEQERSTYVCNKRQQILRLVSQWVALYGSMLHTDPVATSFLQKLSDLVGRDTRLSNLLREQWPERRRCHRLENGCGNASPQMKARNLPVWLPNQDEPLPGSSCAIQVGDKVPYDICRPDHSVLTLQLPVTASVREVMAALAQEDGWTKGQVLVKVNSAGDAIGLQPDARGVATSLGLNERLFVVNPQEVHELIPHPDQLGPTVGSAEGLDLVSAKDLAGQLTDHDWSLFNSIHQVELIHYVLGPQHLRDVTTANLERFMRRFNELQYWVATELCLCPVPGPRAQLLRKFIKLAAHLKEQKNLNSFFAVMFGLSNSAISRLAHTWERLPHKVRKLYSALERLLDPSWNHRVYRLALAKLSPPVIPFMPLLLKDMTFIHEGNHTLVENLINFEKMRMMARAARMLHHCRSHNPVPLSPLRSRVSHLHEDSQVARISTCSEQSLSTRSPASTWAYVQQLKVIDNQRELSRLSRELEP
# Method in brief: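 Nucleotide exchange uses 100 nM EPAC1, 250 nM RAP1B-BODIPY-GDP and 50 uM GDP, with compounds in a concentration-titration series. After 5 min at room temperature, fluorescence (480 nm ex/540 nm em) is read every 5 min for 30 min. Data are normalized to control ATA and DMSO.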
# [6] = target: Rap guanine nucleotide exchange factor 3 (Homo sapiens) (UniProt O95398); test: Confirmatory qHTS for agonist of cAMP-regulated guanine nucleotide exchange factor 3 (EPAC1) (AID 1645881);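 note: EPAC1 catalysed release of BODIPY-GDP from Rap1B seen as fluorescence loss; nearly all actives have a fitted effect of over 75% in size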
# [7] = target: Rap guanine nucleotide exchange factor 4 (Homo sapiens) (UniProt Q8WZA2); test: Confirmatory qHTS for agonist of cAMP-regulated guanine nucleotide exchange factor 4 (EPAC2) (AID 1645884);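 note: nucleotide exchange releases bodipy-GDP from Rap1 and this lowers its fluorescence; nearly all actives have a fitted effect of over 65% in size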
# Chain of Rap guanine nucleotide exchange factor 4 (Homo sapiens) (Q8WZA2 whole entry, looked up): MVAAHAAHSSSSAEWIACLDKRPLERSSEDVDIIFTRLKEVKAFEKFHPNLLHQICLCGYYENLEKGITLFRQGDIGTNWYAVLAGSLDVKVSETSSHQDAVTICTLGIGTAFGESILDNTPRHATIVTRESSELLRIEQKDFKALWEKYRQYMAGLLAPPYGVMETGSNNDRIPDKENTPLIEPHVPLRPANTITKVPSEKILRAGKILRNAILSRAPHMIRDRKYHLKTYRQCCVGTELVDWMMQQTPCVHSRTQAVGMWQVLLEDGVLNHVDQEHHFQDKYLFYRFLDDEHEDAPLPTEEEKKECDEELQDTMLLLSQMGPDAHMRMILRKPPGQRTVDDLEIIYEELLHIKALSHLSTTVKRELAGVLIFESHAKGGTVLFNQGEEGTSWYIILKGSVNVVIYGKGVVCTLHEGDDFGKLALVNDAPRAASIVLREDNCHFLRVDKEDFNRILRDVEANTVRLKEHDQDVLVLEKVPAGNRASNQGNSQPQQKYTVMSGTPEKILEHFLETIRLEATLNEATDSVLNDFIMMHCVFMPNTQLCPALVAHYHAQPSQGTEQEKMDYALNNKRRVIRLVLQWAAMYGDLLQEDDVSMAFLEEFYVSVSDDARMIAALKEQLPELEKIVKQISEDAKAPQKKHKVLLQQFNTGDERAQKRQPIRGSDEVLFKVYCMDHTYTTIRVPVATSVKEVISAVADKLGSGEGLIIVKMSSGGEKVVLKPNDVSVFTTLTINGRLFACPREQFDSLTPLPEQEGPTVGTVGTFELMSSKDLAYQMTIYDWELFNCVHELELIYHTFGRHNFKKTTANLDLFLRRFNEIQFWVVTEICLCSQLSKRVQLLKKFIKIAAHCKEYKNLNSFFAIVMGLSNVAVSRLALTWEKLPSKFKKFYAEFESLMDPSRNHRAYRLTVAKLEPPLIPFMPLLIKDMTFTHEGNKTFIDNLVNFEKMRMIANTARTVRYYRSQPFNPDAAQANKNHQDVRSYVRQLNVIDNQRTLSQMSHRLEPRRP
# [8] = target: Rap guanine nucleotide exchange factor 4 (Homo sapiens) (UniProt Q8WZA2); test: Confirmatory qHTS for antagonist of cAMP-regulated guanine nucleotide exchange factor 4 (EPAC2) (AID 1645885); note: nearly all actives have a fitted effect of over 25% in size
# [9] = target: Catechol O-methyltransferase (Homo sapiens) (UniProt P21964); test: Confirmatory Screen for Target Class Profiling of Small Molecule Inhibitors of Methyltransferases (AID 1745852; calls by dose curve); conditions: MTase-Glo luminescence, SAH detection, recombinant enzyme; measured here: COMT max response; stronger effect = lower value
# Chain of Catechol O-methyltransferase (Homo sapiens) (P21964 whole entry, looked up): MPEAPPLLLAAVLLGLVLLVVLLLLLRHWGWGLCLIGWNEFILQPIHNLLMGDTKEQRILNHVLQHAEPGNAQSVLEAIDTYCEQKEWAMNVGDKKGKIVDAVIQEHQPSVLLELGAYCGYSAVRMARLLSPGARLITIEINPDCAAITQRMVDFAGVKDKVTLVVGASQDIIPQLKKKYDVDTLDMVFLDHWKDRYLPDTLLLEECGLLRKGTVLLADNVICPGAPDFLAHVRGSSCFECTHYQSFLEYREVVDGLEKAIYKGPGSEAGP
# [10] = target: Guanidinoacetate N-methyltransferase (Homo sapiens) (UniProt Q14353); test: as above; conditions: MTase-Glo luminescence, SAH detection, recombinant enzyme; at 57.3 µM (top of the series)
# [11] = target: Nicotinamide N-methyltransferase (Homo sapiens) (UniProt P40261); test: as above; conditions: MTase-Glo luminescence, SAH detection, recombinant enzyme; measured here: NNMT max response; stronger effect = lower value
# Chain of Nicotinamide N-methyltransferase (Homo sapiens) (P40261 whole entry, looked up): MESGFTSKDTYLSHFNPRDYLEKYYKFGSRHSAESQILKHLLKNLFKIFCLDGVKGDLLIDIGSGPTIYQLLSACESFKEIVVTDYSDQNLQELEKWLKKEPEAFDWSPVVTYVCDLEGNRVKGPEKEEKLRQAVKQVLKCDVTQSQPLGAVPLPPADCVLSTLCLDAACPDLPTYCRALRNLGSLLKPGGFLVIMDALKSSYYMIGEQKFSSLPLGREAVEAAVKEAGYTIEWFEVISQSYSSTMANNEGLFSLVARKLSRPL
# [12] = target: Phenylethanolamine N-methyltransferase (Homo sapiens) (UniProt P11086); test: as above; conditions: MTase-Glo luminescence, SAH detection, recombinant enzyme; measured here: PNMT max response; stronger effect = lower value
# Chain of Phenylethanolamine N-methyltransferase (Homo sapiens) (P11086 whole entry, looked up): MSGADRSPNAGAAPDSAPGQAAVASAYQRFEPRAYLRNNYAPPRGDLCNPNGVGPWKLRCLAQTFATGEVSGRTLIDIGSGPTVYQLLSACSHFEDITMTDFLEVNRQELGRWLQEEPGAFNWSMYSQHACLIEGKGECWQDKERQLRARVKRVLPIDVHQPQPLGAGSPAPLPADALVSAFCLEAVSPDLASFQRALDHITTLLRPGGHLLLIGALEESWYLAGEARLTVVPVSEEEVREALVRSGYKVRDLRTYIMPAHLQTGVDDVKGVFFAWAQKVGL
# [13] = qHTS drug screen for cell cycle checkpoint inhibitors in PARPi-resistant BRCA-mutant ovarian cancer cell lines. (AID 1963452; calls by dose curve); conditions: PEO1/OlaR viability, CellTiter-Glo luminescence, 96 h, stronger effect = lower value
# Method in brief: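 PEO1, PEO4 and PEO1/OlaR ovarian cancer cells, 600 per well, exposed 96 h at 37C to a dilution series. Viability read by CellTiter-Glo luminescence, normalized to DMSO and empty wells; activity summarized as Z-AUC.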
# [14] = measured here: PEO1 parental Z-AUC
smiles,measurement,setting,value
CN=C(NC#N)NCCSCc1nc[nH]c1C,Potency,[1],inactive
same,Potency,[2],inactive
same,Potency,[3],inactive
same,outcome,[4],inactive
CC(=O)OCC1=C(C(=O)O)N2C(=O)[C@@H](NC(=O)Cc3cccs3)[C@H]2SC1,Potency,[1],inactive
same,Potency,[2],inactive
same,outcome,[4],inactive
CCn1nc(C(=O)O)c(=O)c2cc3c(cc21)OCO3,Potency,[1],inactive
same,Potency,[2],inactive
same,Potency,[3],inactive
same,outcome,[4],inactive
CC(C)NCC(O)c1cc(O)cc(O)c1 (configuration not stated),Potency,[1],inactive
same,Potency,[2],inactive
same,outcome,[4],inactive
CC(C)(Oc1ccc(CCNC(=O)c2ccc(Cl)cc2)cc1)C(=O)O,Potency,[1],inactive
same,Potency,[2],inactive
same,outcome,[4],inactive
CC(=O)OC(C)C[N+](C)(C)C (configuration not stated),Potency,[1],inactive
same,Potency,[2],inactive
same,Potency,[3],inactive
same,outcome,[4],inactive
NS(=O)(=O)c1cc2c(cc1Cl)NC(C1CC3C=CC1C3)NS2(=O)=O (configuration not stated),Potency,[1],inactive
same,Potency,[2],inactive
same,Potency,[3],inactive
same,outcome,[4],inactive
C[C@@H](O)[C@H]1C(=O)N2C(C(=O)O)=C(SCCN=CN)C[C@H]12,Potency,[1],inactive
same,Potency,[2],inactive
same,Potency,[3],inactive
same,outcome,[4],inactive
Brc1c(NC2=NCCN2)ccc2nccnc12,Potency,[1],inactive
same,Potency,[2],inactive
same,outcome,[4],inactive
CCCCCN(CCCCC)C(=O)C(CCC(=O)O)NC(=O)c1ccc(Cl)c(Cl)c1 (configuration not stated),Potency,[1],inactive
same,Potency,[2],inactive
same,Potency,[3],inactive
same,outcome,[4],inactive
CSc1ccc(C(=O)c2[nH]c(=O)[nH]c2C)cc1,Potency,[1],inactive
same,Potency,[2],inactive
same,Potency,[3],inactive
same,outcome,[4],inactive
O=C(O)CN(CCOCCOCCN(CC(=O)O)CC(=O)O)CC(=O)O,"activity change, negative = cell killing",[1],-1.31% [at 0.588 µM] (inactive)
same,Potency,[2],inactive
same,Potency,[3],inactive
same,outcome,[4],inactive
Nc1c2c(nc3ccccc13)CCCC2O (configuration not stated),Potency,[1],inactive
same,Potency,[2],inactive
same,outcome,[4],inactive
CN1C(=O)CC[C@H]1c1cccnc1,Potency,[1],inactive
same,Potency,[2],inactive
same,outcome,[4],inactive
CN(C)C(=O)Oc1cccc([N+](C)(C)C)c1,Potency,[1],inactive
same,Potency,[2],inactive
same,Potency,[3],inactive
same,outcome,[4],inactive
NCCCNCCSP(=O)(O)O,"activity change, negative = cell killing",[1],5.49% [at 9.23 µM] (inactive)
same,Potency,[2],inactive
same,Potency,[3],inactive
same,outcome,[4],inactive
CCCCNC(=O)NS(=O)(=O)c1ccc(C)cc1,Potency,[1],inactive
same,Potency,[2],inactive
same,Potency,[3],inactive
same,outcome,[4],inactive
COCC(=O)O[C@]1(CCN(C)CCCc2nc3ccccc3[nH]2)CCc2cc(F)ccc2[C@@H]1C(C)C,Potency,[1],9.44 µM (active)
same,Potency,[2],inactive
same,Potency,[3],inactive
same,outcome,[4],inactive
CO[C@@]1(NC(=O)CSCC#N)C(=O)N2C(C(=O)O)=C(CSc3nnnn3C)CS[C@@H]21,Potency,[1],inactive
same,Potency,[2],inactive
same,Potency,[3],4.04 µM (active) and 25.1 µM (active)
same,outcome,[4],inactive
C(=C\c1ccccc1)/CN1CCN(C(c2ccccc2)c2ccccc2)CC1,Potency,[1],inactive
same,Potency,[2],inactive
same,Potency,[3],inactive
same,outcome,[4],inactive
CCN1CCC[C@H]1CNC(=O)c1c(O)c(Cl)cc(Cl)c1OC,Potency,[1],inactive
same,Potency,[2],inactive
same,Potency,[3],inactive
same,outcome,[4],inactive
Cc1ccc(S(=O)(=O)NC(=O)NN2CCCCCC2)cc1,Potency,[1],inactive
same,Potency,[2],inactive
same,outcome,[4],inactive
FC(F)(F)c1ccccc1-n1ccnc1,Potency,[1],inactive
same,Potency,[2],inactive
same,Potency,[3],inactive
same,outcome,[4],inactive
CN/C(=C\[N+](=O)[O-])NCCSCc1ccc(CN(C)C)o1,Potency,[1],inactive
same,Potency,[3],inactive
same,outcome,[4],inactive
CCOC(=O)C1=C(C)NC(C)=C(C(=O)OC)C1c1cccc([N+](=O)[O-])c1 (configuration not stated),outcome,[5],inactive
same,Potency,[6],inactive
same,Potency,[3],inactive
same,outcome,[4],inactive
NC(Cc1ccc(Cl)cc1)C(=O)O (configuration not stated),"activity change, negative = cell killing",[1],2.13% [at 0.588 µM] (inactive)
same,Potency,[3],inactive
same,outcome,[4],inactive
CCN(CC)CC(=O)Nc1c(C)cccc1C,Potency,[1],inactive
same,Potency,[3],inactive
NC(=Nc1ccccc1)Nc1ccccc1,Potency,[1],inactive
same,Potency,[3],inactive
Cc1cccc(C)c1NC(=O)C(C)N (configuration not stated),outcome,[5],inactive
same,Potency,[6],inactive
same,Potency,[7],inactive
same,Potency,[8],inactive
same,Potency,[2],inactive
same,outcome,[4],inactive
CN(C(=O)CCCOc1ccc2[nH]c(=O)ccc2c1)C1CCCCC1,Potency,[1],inactive
same,Potency,[3],inactive
same,outcome,[4],inactive
COC(=O)[C@@H](N)Cc1ccc(O)c(O)c1,activity,[9],134%
same,"activity change, negative = inhibition",[10],1.23%
same,activity,[11],4.06%
same,activity,[12],5.34%
same,Potency,[2],inactive
same,Potency,[3],inactive
same,outcome,[4],inactive
C[N+](C)(C)CCOC(=O)CCC(=O)OCC[N+](C)(C)C,Potency,[1],inactive
same,Potency,[2],inactive
same,outcome,[4],inactive
CCCN(CCC)C(=O)C(CCC(=O)O)NC(=O)c1ccccc1 (configuration not stated),Potency,[1],inactive
same,Potency,[2],inactive
same,outcome,[4],inactive
same,Z-AUC,[13],0.987 (inactive)
same,Z-AUC,[13]; [14],0.633
same,Z-AUC,[13]; measured here: PEO4 Z-AUC,0.925
CC[N+](C)(C)c1cccc(O)c1,Potency,[1],inactive
same,Potency,[3],inactive
same,outcome,[4],inactive
CCn1cc(C(=O)O)c(=O)c2cc3c(cc21)OCO3,Potency,[1],inactive
same,Potency,[3],inactive
CC1=NS(=O)(=O)c2cc(Cl)ccc2N1,Potency,[1],inactive
same,Potency,[2],inactive
same,outcome,[4],inactive
Cc1cc(C)c(/C=C2\C(=O)Nc3ccccc32)[nH]1,Potency,[1],inactive
same,Potency,[2],inactive
same,outcome,[4],inactive
same,Z-AUC,[13],0.918 (inactive)
same,Z-AUC,[13]; [14],0.596
same,Z-AUC,[13]; measured here: PEO4 Z-AUC,0.161
NC(=O)c1ncn([C@@H]2O[C@H](CO)[C@@H](O)[C@H]2O)c1O,Potency,[1],inactive
same,Potency,[2],inactive
same,outcome,[4],inactive
same,Z-AUC,[13],1.15 (inactive) and 0.284 (inactive)
same,Z-AUC,[13]; [14],0.935 and 0.686
same,Z-AUC,[13]; measured here: PEO4 Z-AUC,1.08 and 0.519
CCN(CC)CCNC(=O)c1cc(S(C)(=O)=O)ccc1OC,Potency,[1],inactive
same,Potency,[3],inactive
same,outcome,[4],inactive
